Consider one molecule from ChEMBL document CHEMBL1961873, “Compounds: GSK PKIS; Assays: Nanosyn kinase panel” (2012).

Experiment [1] addresses Sphingosine kinase 1 (Homo sapiens) (UniProt Q9NYA1). The conditions noted are these: at 1 µM.
The target in experiment [2] is T1, Sphingosine kinase 2 (Homo sapiens) (UniProt Q9NRA0).
T1 sequence (whole entry): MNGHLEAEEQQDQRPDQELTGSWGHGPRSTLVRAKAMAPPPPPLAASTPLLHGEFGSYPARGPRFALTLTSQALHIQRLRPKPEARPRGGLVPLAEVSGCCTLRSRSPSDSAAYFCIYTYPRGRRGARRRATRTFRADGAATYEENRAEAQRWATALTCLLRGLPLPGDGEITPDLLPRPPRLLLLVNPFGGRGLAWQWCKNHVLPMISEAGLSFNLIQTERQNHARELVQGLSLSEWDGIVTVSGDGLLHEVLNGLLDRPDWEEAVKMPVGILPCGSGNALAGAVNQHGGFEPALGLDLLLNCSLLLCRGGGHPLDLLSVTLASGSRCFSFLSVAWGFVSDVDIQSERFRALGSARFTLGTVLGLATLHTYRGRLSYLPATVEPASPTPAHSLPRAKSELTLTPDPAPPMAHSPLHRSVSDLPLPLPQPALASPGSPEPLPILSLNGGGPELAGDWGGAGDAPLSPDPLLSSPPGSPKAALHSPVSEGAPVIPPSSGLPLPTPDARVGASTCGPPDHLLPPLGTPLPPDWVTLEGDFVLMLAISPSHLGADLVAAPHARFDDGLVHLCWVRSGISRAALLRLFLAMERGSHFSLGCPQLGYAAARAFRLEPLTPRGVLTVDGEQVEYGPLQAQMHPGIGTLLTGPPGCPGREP
The conditions noted are these: at 0.1 µM.

Experiment [3] deals with T1, Sphingosine kinase 2 (Homo sapiens). The following applies: at 1 µM.
Experiment [4] addresses Casein kinase II subunit alpha (Homo sapiens) (UniProt P68400). The conditions noted are these: at 0.1 µM.
Experiment [5] shares this target. The following applies: at 1 µM.
Experiment [6] has as its target T2, Inhibitor of nuclear factor kappa-B kinase subunit alpha (Homo sapiens) (UniProt O15111).
T2 sequence (whole entry): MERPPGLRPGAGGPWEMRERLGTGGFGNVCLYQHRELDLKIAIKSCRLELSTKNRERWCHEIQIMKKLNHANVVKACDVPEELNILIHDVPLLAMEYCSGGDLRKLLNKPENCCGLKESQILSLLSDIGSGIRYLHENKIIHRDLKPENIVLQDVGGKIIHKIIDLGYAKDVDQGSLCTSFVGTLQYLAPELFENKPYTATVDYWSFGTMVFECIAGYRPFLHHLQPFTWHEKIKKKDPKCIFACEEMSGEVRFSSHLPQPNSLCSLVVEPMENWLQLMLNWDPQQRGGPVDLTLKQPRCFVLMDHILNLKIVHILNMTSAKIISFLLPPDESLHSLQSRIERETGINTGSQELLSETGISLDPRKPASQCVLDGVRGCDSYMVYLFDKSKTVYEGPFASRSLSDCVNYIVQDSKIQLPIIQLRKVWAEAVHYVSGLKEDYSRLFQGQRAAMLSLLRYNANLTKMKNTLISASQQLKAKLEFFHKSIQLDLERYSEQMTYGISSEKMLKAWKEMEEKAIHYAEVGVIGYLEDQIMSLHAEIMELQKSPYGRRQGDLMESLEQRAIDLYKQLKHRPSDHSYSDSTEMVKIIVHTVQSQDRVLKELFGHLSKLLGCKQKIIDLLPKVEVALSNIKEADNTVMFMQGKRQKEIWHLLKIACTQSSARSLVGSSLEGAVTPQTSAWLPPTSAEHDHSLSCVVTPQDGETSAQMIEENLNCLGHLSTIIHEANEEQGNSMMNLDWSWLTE
The following applies: at 0.1 µM.

Experiment [7] has as its target T2, Inhibitor of nuclear factor kappa-B kinase subunit alpha (Homo sapiens). The following applies: at 1 µM.
Experiment [8] deals with T3, Inhibitor of nuclear factor kappa-B kinase subunit beta (Homo sapiens) (UniProt O14920).
T3 sequence (whole entry): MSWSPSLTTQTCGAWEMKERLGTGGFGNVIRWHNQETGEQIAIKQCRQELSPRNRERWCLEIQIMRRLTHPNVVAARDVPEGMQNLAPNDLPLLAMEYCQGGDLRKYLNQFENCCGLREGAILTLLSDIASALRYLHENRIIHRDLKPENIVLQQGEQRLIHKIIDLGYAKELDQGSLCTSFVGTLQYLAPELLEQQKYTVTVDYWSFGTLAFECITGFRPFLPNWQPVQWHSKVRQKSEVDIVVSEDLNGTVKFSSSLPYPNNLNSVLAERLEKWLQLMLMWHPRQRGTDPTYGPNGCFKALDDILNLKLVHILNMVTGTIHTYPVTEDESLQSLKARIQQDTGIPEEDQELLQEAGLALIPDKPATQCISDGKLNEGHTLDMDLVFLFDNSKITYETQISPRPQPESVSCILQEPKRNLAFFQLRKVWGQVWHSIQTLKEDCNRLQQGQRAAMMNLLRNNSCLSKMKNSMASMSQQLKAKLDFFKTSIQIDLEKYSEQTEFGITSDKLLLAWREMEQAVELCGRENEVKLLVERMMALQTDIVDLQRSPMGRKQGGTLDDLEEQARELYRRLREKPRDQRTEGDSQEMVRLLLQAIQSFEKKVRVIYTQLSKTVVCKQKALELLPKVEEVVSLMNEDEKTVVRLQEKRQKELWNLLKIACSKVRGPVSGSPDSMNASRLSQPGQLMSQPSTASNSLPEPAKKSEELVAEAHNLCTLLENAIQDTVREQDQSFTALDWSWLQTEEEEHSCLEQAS
The conditions noted are these: at 0.1 µM.

Experiment [9] concerns the target T3, Inhibitor of nuclear factor kappa-B kinase subunit beta (Homo sapiens). The following applies: at 1 µM.
The target of experiment [10] is T4, Inhibitor of nuclear factor kappa-B kinase subunit epsilon (Homo sapiens) (UniProt Q14164).
T4 sequence (whole entry): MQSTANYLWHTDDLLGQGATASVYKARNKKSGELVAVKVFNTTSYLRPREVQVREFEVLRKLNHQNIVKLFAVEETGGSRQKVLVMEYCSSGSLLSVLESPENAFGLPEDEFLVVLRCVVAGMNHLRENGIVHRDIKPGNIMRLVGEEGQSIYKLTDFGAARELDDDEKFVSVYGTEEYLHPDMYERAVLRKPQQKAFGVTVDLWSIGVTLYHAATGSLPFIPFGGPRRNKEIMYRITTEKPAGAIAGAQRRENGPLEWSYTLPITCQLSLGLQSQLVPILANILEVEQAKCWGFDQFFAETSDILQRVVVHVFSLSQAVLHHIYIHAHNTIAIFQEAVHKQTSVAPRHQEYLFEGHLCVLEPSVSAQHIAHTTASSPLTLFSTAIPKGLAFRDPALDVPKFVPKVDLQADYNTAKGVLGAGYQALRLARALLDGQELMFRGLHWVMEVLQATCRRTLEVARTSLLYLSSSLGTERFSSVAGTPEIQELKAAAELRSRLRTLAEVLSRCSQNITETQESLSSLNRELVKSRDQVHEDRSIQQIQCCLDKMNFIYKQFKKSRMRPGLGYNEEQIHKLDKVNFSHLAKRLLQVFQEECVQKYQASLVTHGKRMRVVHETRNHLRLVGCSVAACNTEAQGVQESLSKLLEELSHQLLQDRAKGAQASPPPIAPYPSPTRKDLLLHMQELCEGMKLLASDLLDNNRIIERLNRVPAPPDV
The conditions noted are these: at 0.1 µM.

Experiment [11] concerns the target T4, Inhibitor of nuclear factor kappa-B kinase subunit epsilon (Homo sapiens). The following applies: at 1 µM.
The target in experiment [12] is T5, Serine/threonine-protein kinase Nek1 (Homo sapiens) (UniProt Q96PY6).
T5 sequence (whole entry): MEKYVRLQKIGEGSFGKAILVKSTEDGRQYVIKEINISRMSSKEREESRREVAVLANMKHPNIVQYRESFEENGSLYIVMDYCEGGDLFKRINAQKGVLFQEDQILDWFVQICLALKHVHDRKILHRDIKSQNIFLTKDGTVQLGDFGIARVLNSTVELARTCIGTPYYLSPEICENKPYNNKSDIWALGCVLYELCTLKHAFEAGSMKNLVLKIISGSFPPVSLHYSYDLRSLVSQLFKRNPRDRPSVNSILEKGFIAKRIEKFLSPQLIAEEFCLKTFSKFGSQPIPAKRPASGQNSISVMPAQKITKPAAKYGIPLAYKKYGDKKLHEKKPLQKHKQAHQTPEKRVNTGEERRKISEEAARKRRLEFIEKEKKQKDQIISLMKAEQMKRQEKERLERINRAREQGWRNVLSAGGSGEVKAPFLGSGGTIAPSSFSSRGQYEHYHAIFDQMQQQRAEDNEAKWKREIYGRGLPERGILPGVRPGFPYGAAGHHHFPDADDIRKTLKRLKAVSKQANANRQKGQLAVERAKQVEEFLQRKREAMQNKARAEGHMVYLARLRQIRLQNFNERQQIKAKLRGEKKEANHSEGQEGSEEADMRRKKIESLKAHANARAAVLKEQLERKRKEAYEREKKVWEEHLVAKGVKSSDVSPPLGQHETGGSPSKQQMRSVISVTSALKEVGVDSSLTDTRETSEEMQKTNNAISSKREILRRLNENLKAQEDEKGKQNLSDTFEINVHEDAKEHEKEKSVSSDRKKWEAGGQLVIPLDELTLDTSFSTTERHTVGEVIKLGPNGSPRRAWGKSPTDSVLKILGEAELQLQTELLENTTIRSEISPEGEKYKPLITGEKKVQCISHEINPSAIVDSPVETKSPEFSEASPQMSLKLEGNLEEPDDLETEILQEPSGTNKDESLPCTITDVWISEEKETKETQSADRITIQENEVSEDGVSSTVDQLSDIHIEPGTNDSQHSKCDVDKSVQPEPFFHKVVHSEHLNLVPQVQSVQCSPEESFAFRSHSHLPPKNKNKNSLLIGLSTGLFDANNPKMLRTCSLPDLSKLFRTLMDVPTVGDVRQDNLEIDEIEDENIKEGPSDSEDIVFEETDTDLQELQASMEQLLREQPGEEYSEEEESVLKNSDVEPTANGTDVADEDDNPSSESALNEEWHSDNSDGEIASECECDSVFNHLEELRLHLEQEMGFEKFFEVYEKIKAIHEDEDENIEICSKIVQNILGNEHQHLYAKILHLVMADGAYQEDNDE
The following applies: at 0.1 µM.

In experiment [13] the target is T5, Serine/threonine-protein kinase Nek1 (Homo sapiens). The following applies: at 1 µM.
Experiment [14] deals with T6, Serine/threonine-protein kinase Nek2 (Homo sapiens) (UniProt P51955).
T6 sequence (whole entry): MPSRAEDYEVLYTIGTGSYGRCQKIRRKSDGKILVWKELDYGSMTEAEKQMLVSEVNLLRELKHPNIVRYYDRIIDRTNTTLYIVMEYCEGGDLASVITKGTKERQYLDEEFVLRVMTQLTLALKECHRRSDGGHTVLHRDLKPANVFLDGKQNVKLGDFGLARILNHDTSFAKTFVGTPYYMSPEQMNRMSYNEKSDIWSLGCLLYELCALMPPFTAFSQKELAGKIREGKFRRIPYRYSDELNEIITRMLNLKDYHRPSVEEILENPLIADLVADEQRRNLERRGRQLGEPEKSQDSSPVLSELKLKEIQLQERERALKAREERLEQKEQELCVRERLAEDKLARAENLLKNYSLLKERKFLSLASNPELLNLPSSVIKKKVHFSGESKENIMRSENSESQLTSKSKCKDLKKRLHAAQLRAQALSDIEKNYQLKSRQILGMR
The following applies: at 0.1 µM.

Experiment [15] concerns the target T6, Serine/threonine-protein kinase Nek2 (Homo sapiens). The conditions noted are these: at 1 µM.
The target in experiment [16] is Serine/threonine-protein kinase Nek6 (Homo sapiens) (UniProt Q9HC98). The following applies: at 0.1 µM.
Sequence of Serine/threonine-protein kinase Nek6 (Homo sapiens) (Q9HC98 whole entry): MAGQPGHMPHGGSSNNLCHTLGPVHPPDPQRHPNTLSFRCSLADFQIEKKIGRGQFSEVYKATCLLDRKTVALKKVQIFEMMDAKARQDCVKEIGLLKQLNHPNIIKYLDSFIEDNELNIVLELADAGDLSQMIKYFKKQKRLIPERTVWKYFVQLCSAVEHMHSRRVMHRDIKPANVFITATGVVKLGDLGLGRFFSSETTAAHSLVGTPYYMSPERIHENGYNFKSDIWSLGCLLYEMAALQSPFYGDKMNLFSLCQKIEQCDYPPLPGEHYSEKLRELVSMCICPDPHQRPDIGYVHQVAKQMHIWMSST
The target is the same in experiment [17]. The conditions noted are these: at 1 µM.
Experiment [18] has as its target Serine/threonine-protein kinase Nek7 (Homo sapiens) (UniProt Q8TDX7). The following applies: at 0.1 µM.
Experiment [19] shares this target. The following applies: at 1 µM.
Experiment [20] concerns the target T7, Serine/threonine-protein kinase Nek9 (Homo sapiens) (UniProt Q8TD19).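 Further: reported value is the mean percent inhibition of NEK9.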
T7 sequence (whole entry): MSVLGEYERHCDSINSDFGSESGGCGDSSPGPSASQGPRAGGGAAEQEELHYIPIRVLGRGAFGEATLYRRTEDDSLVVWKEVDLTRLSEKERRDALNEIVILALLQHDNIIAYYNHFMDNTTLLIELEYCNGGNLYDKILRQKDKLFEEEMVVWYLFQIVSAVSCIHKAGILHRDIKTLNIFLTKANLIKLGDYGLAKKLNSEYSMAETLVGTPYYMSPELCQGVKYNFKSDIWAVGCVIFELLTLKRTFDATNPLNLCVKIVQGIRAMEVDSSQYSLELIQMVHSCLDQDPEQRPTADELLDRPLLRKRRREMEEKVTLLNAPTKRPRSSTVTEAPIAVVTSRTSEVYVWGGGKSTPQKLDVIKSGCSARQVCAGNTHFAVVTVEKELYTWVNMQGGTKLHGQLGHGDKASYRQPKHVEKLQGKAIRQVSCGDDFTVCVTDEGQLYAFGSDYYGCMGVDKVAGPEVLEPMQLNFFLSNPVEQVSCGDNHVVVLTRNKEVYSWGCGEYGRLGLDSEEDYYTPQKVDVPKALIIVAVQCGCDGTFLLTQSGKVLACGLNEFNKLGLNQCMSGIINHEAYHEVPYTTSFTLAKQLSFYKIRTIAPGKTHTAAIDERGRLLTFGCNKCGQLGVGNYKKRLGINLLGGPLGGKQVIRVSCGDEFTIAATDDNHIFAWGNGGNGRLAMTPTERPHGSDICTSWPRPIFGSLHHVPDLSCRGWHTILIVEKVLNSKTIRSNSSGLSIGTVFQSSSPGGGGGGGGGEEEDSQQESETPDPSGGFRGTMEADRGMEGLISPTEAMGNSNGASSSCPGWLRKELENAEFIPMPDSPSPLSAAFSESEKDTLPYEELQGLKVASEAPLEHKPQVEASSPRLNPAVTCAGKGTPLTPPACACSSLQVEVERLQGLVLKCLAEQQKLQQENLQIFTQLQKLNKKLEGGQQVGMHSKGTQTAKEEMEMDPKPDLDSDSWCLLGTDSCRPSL
The conditions noted are these: at 0.1 µM.

Sequence of Serine/threonine-protein kinase Nek7 (Homo sapiens) (Q8TDX7 whole entry, looked up): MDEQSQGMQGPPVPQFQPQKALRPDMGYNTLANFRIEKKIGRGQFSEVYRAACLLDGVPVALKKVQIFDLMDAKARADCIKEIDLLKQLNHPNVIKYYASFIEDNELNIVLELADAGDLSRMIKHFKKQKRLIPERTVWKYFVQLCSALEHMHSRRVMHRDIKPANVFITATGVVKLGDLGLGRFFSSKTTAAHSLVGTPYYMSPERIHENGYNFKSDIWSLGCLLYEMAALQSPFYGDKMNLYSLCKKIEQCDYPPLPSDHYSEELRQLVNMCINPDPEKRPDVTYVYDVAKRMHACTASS
Sequence of Casein kinase II subunit alpha (Homo sapiens) (P68400 whole entry, looked up): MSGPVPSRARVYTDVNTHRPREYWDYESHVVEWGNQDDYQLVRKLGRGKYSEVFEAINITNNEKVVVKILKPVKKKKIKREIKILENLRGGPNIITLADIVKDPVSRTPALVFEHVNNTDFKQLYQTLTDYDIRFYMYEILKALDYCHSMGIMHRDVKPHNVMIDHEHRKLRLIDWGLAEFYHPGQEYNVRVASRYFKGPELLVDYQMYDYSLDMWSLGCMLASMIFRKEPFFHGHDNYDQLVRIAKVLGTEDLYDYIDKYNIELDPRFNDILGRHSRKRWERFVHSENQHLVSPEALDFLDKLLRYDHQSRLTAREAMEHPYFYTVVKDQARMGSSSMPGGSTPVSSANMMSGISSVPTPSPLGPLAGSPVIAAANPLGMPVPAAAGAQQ
Sequence of Sphingosine kinase 1 (Homo sapiens) (Q9NYA1 whole entry): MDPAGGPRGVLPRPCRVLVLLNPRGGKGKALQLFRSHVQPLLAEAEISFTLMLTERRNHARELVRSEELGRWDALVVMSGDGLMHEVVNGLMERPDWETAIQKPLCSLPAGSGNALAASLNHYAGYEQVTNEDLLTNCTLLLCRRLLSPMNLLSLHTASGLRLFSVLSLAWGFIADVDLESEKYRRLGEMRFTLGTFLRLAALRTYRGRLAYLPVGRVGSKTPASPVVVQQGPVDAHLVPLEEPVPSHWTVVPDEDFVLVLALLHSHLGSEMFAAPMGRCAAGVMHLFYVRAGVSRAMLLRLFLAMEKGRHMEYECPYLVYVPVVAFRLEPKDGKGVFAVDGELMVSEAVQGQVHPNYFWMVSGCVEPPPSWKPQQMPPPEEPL

The inhibition is the relative decrease from the control value, in per cent. As for `CCCN(CCS(C)(=O)=O)Cc1ccc(-c2ccc3ncnc(Nc4ccc(OCc5cccc(F)c5)c(Cl)c4)c3c2)o1`, the inhibition in [1] amounted to 0.07%; in [2] it was 0.75%; in experiment [3] it was 0.76%; in experiment [4] it was 4.77%; in experiment [5], 9.35%; in [6] it was 3.79%. Further, the inhibition in experiment [7] is 2.86%; in [8] it was 0.53%; in [9] it was 0.26%; in experiment [10], 2.17%; in experiment [11], 1.08%; in [12], 2.4%. Besides, the inhibition was 2.96% in [13]; 3.32% in [14]; 3.71% in experiment [15]; -0.2% in experiment [16]; 0.97% in experiment [17]; 3.69% in [18]. For the same molecule, the values for the inhibition in [19] and in [20] were 3.24% and 6.94%, respectively.
